Laboratory results from PubChem BioAssay (Tox21).
Activity calls are given as the source filed them. Unless noted, calls come from the whole dose curve; as a rule, active = well fitted curve in the direction sought with a large enough effect in the repeat runs; inconclusive = weak or mixed curves; inactive = no such curve, though single readings can be large; an effect the other way counts as inactive or inconclusive.

Columns and labels:
[1] = qHTS assay for identifying genotoxic compounds that show differential cytotoxicity against isogenic chicken DT40 cell lines with known DNA damage response pathways - wild type cell line (AID 743012); note: nearly all actives have a fitted effect of over 60% in size; note: potency is the fitted concentration of half-maximal effect
Procedure, shortened: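 Wild-type DT40 cells (300/well) exposed to compounds for 40 hours at 37 C/5% CO2. Viability read by CellTiter-Glo luminescence after 30 min at room temperature.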

[2] = qHTS assay for identifying genotoxic compounds that show differential cytotoxicity against isogenic chicken DT40 cell lines with known DNA damage response pathways - Rev3 mutant cell line (AID 743014); note: nearly all actives have a fitted effect of over 55% in size; note: potency is the fitted concentration of half-maximal effect
[3] = qHTS assay for identifying genotoxic compounds that show differential cytotoxicity against isogenic chicken DT40 cell lines with known DNA damage response pathways - Rad54/Ku70 mutant cell line (AID 743015); note: nearly all actives have a fitted effect of over 60% in size; note: potency is the fitted concentration of half-maximal effect
[4] = qHTS assay to identify small molecule antagonists of the thyroid receptor (TR) signaling pathway - cell viability counter screen (AID 743064); note: nearly all actives have a fitted effect of over 50% in size; note: potency is the fitted concentration of half-maximal effect
Procedure, shortened: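 Fluorescence from CellTiter-Fluor, added after 23.5 h exposure at 37 °C, reported viability of GH3.TRE-Luc cells co-treated with compound and 1 nM T3. Measured in the same wells as the luciferase TR readout.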

[5] = target: Estrogen receptor (Homo sapiens) (UniProt P03372); assay: qHTS assay to identify small molecule antagonists of the estrogen receptor alpha (ER-alpha) signaling pathway (AID 743069; active = well fitted curve in the direction sought with a large enough effect in the signal ratio in the repeat runs, not every such curve was filed as active; inconclusive = weak or mixed curves, or effect the other way; inactive = no such curve, though single readings can be large or run the other way; the % refers to the signal ratio; note: potency is the fitted concentration of half-maximal effect)
Procedure, shortened: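 ER-alpha-UAS-bla GripTite HEK293 line; 2% charcoal-stripped FBS overnight; plated, 4 hr 37C/5% CO2; cpd in DMSO + 17beta-estradiol, 18 hr 37C; LiveBLAzer B/G FRET substrate 2 hr RT; fluorescence intensity.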

[6] = target: Estrogen receptor (Homo sapiens) (UniProt P03372); assay: qHTS assay to identify small molecule agonists of the estrogen receptor alpha (ER-alpha) signaling pathway (AID 743075; calls by dose curve;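 note: HEK293 GripTite cells with ER-alpha and UAS-driven beta-lactamase reporter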; note: potency is the fitted concentration of half-maximal effect)
[7] = qHTS assay to identify small molecule antagonists of the estrogen receptor alpha (ER-alpha) signaling pathway using the BG1 cell line - cell viability counter screen (AID 743081);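 note: compound given together with 17beta-estradiol as the ER stimulus; nearly all actives have a fitted effect of over 45% in size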; note: potency is the fitted concentration of half-maximal effect
[8] = target: Aromatase (Homo sapiens) (UniProt P11511); assay: qHTS assay to identify aromatase inhibitors (AID 743083); note: nearly all actives have a fitted effect of over 55% in size; note: potency is the fitted concentration of half-maximal effect
[9] = qHTS assay to identify aromatase inhibitors - cell viability counter screen (AID 743084);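 note: cells stimulated with testosterone during compound exposure; nearly all actives have a fitted effect of over 55% in size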; note: potency is the fitted concentration of half-maximal effect
[10] = qHTS assay to identify small molecule antagonists of the glucocorticoid receptor (GR) signaling pathway - cell viability counter screen (AID 720693); note: nearly all actives have a fitted effect of over 55% in size
[11] = qHTS assay to identify small molecule antagonists of the androgen receptor (AR) signaling pathway - cell viability counter screen (AID 743033; note: nearly all actives have a fitted effect of over 45% in size; note: potency is the fitted concentration of half-maximal effect)
[12] = qHTS assay to identify small molecule antagonists of the androgen receptor (AR) signaling pathway using the MDA cell line - cell viability counter screen (AID 743041; note: nearly all actives have a fitted effect of over 45% in size; note: potency is the fitted concentration of half-maximal effect)
Procedure, shortened: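 Cells were plated at 3,000 per well and left 5 h. Compounds in DMSO were then pinned in, followed by R1881. After 16 h at 37C, CellTiter-Fluor fluorescence gave viability.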

[13] = qHTS assay to identify small molecule antagonists of the thyroid receptor (TR) signaling pathway (AID 743065); note: nearly all actives have a fitted effect of over 55% in size; note: potency is the fitted concentration of half-maximal effect
Procedure, shortened: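 Antagonism measured as loss of luciferase signal in GH3 cells stably carrying a TRE-luciferase reporter, co-treated with compound and T3 (1 nM final) for 23.5 h at 37 C. Viability was read in the same well by CellTiter-Fluor.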

[14] = test system: thyroid hormone receptor (rat, GH3 cells); assay: qHTS assay to identify small molecule agonists of the thyroid receptor (TR) signaling pathway (AID 743066; calls by dose curve; note: potency is the fitted concentration of half-maximal effect)
[15] = qHTS assay to identify small molecule antagonists of the estrogen receptor alpha (ER-alpha) signaling pathway - cell viability counter screen (AID 743074; calls by dose curve;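 note: HEK293 cells carrying ER-alpha-UAS-bla reporter stimulated with 17beta-estradiol; nearly all actives have a fitted effect of over 45% in size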)
[16] = target: Estrogen receptor (Homo sapiens) (UniProt P03372); assay: qHTS assay to identify small molecule agonists of the estrogen receptor alpha (ER-alpha) signaling pathway using the BG1 cell line (AID 743079); note: nearly all actives have a fitted effect of over 20% in size; note: potency is the fitted concentration of half-maximal effect
[17] = qHTS assay to identify small molecule antagonists of the estrogen receptor alpha (ER-alpha) signaling pathway using the BG1 cell line (AID 743080; calls by dose curve;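 note: BG1 cells stimulated with 17beta-estradiol alongside compound; nearly all actives have a fitted effect of over 25% in size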; note: potency is the fitted concentration of half-maximal effect)
Procedure, shortened: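 Luminescence from a 4×ERE-luciferase reporter in BG1-Luc-4E2 cells served as read-out. Cells, pre-cultured 5 days in stripped-serum phenol-red-free medium, were exposed to compound with 17beta-estradiol co-stimulation for 21.5 h at 37 C.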

[18] = target: Androgen receptor (Homo sapiens) (UniProt P10275); assay: qHTS assay to identify small molecule agonists of the androgen receptor (AR) signaling pathway using the MDA cell line (AID 743040; note: nearly all actives have a fitted effect of over 20% in size)
Procedure, shortened: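 Cells plated, 5 h at 37C/0% CO2; compound or DMSO pinned; 16 h at 37C; ONE-Glo added; luminescence measured after 30 min at room temperature. Reporter line: MDA-kb2 with MMTV-luciferase responsive to AR and GR.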

[19] = target: Androgen receptor (Homo sapiens) (UniProt P10275); assay: qHTS assay to identify small molecule antagonists of the androgen receptor (AR) signaling pathway using the MDA cell line (AID 743042; note: nearly all actives have a fitted effect of over 55% in size; note: potency is the fitted concentration of half-maximal effect)
Procedure, shortened: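 Antagonist mode: compounds plus R1881 agonist added to MDA-kb2 AR-luc cells, incubated 16 h at 37C. Luciferase reporter luminescence quantified, with multiplexed CellTiter-Fluor readout for cell viability.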

Measured: Potency

Androgen receptor (Homo sapiens), sequence (P10275 whole entry, looked up): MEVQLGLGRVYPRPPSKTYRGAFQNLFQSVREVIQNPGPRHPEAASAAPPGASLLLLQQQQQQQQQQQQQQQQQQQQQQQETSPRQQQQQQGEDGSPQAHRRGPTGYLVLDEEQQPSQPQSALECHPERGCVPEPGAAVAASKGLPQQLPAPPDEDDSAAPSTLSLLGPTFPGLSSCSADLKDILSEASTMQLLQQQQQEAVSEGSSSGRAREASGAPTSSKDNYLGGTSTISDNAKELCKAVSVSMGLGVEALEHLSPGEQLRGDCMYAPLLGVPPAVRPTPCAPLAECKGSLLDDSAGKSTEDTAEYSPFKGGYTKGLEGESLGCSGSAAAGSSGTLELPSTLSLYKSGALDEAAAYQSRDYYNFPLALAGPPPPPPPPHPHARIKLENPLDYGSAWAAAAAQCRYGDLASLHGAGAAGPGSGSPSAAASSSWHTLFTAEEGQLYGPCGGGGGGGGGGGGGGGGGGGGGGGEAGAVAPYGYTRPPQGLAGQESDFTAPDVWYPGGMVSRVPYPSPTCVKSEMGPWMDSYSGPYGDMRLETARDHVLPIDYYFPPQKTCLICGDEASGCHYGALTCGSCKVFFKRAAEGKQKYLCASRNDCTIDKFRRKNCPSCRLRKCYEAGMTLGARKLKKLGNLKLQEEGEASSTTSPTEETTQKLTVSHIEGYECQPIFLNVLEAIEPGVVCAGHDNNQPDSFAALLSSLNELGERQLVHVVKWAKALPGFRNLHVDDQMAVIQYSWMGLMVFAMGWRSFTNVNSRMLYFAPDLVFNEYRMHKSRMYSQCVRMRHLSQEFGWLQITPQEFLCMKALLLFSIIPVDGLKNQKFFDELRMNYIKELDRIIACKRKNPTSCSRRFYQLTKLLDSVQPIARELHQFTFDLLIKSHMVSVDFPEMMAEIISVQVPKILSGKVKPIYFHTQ
Estrogen receptor (Homo sapiens), sequence (P03372 whole entry, looked up): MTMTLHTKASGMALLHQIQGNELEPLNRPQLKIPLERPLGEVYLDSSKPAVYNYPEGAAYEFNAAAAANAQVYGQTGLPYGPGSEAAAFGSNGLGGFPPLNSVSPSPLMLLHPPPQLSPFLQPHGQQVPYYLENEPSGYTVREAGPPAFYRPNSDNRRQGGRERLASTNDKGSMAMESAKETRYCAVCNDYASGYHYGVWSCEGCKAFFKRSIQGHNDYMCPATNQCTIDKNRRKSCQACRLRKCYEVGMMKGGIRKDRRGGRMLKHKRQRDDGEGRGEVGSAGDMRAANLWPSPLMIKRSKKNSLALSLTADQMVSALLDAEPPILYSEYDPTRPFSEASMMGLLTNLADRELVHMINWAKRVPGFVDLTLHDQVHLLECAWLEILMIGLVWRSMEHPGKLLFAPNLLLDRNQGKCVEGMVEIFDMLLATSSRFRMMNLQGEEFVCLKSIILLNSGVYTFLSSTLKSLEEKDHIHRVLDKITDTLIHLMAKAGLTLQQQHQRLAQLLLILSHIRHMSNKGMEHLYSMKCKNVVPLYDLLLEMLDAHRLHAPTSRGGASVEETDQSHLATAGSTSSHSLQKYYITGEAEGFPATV
Aromatase (Homo sapiens), sequence (P11511 whole entry, looked up): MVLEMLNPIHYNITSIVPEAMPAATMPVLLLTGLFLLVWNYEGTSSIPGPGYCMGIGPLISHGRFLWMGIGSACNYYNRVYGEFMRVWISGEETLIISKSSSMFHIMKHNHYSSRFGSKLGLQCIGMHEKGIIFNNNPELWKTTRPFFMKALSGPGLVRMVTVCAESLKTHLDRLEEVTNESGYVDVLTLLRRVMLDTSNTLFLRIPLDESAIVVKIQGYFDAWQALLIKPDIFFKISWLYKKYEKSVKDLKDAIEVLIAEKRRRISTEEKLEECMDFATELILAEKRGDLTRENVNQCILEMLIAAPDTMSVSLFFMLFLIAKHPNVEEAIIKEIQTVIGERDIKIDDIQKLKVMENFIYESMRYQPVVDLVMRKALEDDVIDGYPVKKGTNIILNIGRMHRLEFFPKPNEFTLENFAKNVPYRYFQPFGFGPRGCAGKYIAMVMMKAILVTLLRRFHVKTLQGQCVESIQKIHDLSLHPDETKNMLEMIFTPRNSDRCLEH

CCN(Cc1cccc(S(=O)(=O)O)c1)c1ccc(C(=C2C=CC(=[N+](CC)Cc3cccc(S(=O)(=O)O)c3)C=C2)c2ccc(O)cc2S(=O)(=O)[O-])cc1
active: [1] 10.5 µM | [2] 9.32 µM | [3] 11.7 µM | [4] 37.1 µM | [7] 33.1 µM | [8] 18.6 µM | [9] 29.5 µM
inactive: [5] | [6]

COC(=O)c1sccc1S(N)(=O)=O
not listed: [1] | [2] | [18] | [19]
inactive: all other assays above

CCN(Cc1cccc(S(=O)(=O)O)c1)c1ccc(C(=C2C=CC(=[N+](CC)Cc3cccc(S(=O)(=O)O)c3)C=C2)c2ccccc2S(=O)(=O)[O-])cc1
inactive: [14] | [5] | [6]
active: [2] 17.3 µM | [3] 15.4 µM | [12] 38.7 µM | [4] 34.5 µM | [13] 15.4 µM | [7] 38.7 µM | [8] 17.3 µM | [9] 13.7 µM

CCCCCCCCCCCCCCN(C)C
not listed: [1] | [4] | [11] | [13] | [18] | [19]
inactive: all other assays above

CC(C)(O)c1coc(S(=O)(=O)NC(=O)Nc2c3c(cc4c2CCC4)CCC3)c1
inactive: [10] | [11] | [12] | [13] | [14] | [15] | [7] | [8] | [9]

COc1cc(S(=O)(=O)Nc2ccccc2)c(OC)cc1N
not listed: [1] | [2] | [15] | [18] | [19]
inactive: all other assays above

COC(=O)C1=C(C)NC(C)=C(C(=O)OC(C)(C)CN(C)CCC(c2ccccc2)c2ccccc2)C1c1cccc([N+](=O)[O-])c1 (stereo unspecified)
active: [1] 5.96 µM | [2] 6.68 µM | [3] 9.44 µM | [19] 29.8 µM | [4] 8.41 µM | [5] 10.7 µM [inhibitor] | [17] 26.6 µM | [8] 18.8 µM
inactive: [18] | [12] | [6] | [7] | [9]

CC(=O)Oc1cccc(O)c1
not listed: [10] | [17] | [18] | [19]
inactive: all other assays above

Oc1ccc2c(c1)Cc1ccccc1-2
active: [6] 24.5 µM [activator] | [16] 13.7 µM
inactive: [10] | [12] | [14] | [15] | [7] | [8] | [9]

CO[C@@H]1[C@@H](OC)[C@H](C)[C@@](O)(CC(=O)O)O[C@H]1[C@H](C)[C@H]1O[C@@]2(CC[C@@](C)([C@H]3CC[C@@](C)([C@@H]4O[C@@H]([C@H]5O[C@](C)(O)[C@H](C)C[C@@H]5C)C[C@@H]4OC4C[C@H](OC)[C@@H](OC)[C@H](C)O4)O3)O2)C[C@H](O)[C@H]1C (stereo partly specified)
inactive: [6] | [8]
active: [2] 0.15 µM | [3] 0.211 µM | [12] 1.06 µM | [4] 0.422 µM | [13] 0.335 µM | [7] 2.98 µM

Nc1ccc(N=Nc2ccc(N)cc2)cc1
active: [4] 24.3 µM
inactive: [10] | [2] | [13] | [14] | [5] | [15] | [6] | [16] | [17] | [8]

O=C1c2ccccc2C(=O)c2c(O)ccc(O)c21
active: [3] 7.7 µM | [9] 38.6 µM
inactive: [2] | [12] | [14] | [15]

O=C(NC(Cc1cc(=O)[nH]c2ccccc12)C(=O)O)c1ccc(Cl)cc1 (stereo unspecified)
not listed: [1] | [4] | [11] | [18] | [19]
inactive: all other assays above

CC(=O)NCCO
inactive: [10] | [3] | [11] | [12] | [13] | [14] | [15] | [7] | [8] | [9]

CC(C)OC(=O)c1ccccc1C(=O)OC(C)C
inactive: [10] | [11] | [12] | [5] | [6] | [16] | [17] | [7] | [8] | [9]
active: [2] 43.3 µM

O=C(c1ccccc1)c1ccc(O)cc1
inactive: [10] | [11] | [18] | [12] | [19] | [14] | [15] | [7] | [8] | [9]
active: [16] 9.8 µM

Cc1c(C2(c3cc(Br)c(O)c(Br)c3C)OS(=O)(=O)c3ccccc32)cc(Br)c(O)c1Br
inactive: [14]
active: [1] 18.8 µM | [2] 18.8 µM | [3] 18.8 µM | [11] 16.9 µM | [12] 23.6 µM | [4] 42 µM | [7] 11.8 µM | [8] 16.7 µM | [9] 18.8 µM

Cc1ccc2c(c1[N+](=O)[O-])C(=O)c1ccccc1C2=O
inactive: [10] | [11] | [12] | [14] | [15] | [6] | [7] | [8]
active: [3] 30 µM | [16] 3.78 µM

C=C(C)c1ccccc1
inactive: [2] | [3] | [12] | [4] | [13] | [14] | [15] | [7]

CC(C)C1CCC(C(=O)N[C@H](Cc2ccccc2)C(=O)O)CC1 (stereo partly specified)
not listed: [1] | [2] | [18] | [19]
inactive: all other assays above

CC(=O)OCCC(C)CC(C)(C)C (stereo unspecified)
active: [14] 24.3 µM
not listed: [10] | [18] | [19]
inactive: all other assays above

CC/C=C\C/C=C\C/C=C\CCCCCCCC(=O)OCC
inactive: [10] | [11] | [12] | [14] | [15] | [7]
active: [3] 70.1 µM

CC(=O)OCC(=O)[C@@]1(OC(C)=O)[C@@H](C)C[C@H]2[C@@H]3C[C@H](F)C4=CC(=O)C=C[C@]4(C)[C@@]3(F)[C@@H](O)C[C@@]21C
active: [2] 11.9 µM
inactive: [10] | [11] | [12] | [4] | [13] | [14] | [15] | [7] | [8]

CCCCCCCCCCCSCC(=O)O
active: [5] 54.9 µM [inconclusive]
inactive: [2] | [3] | [11] | [12] | [15] | [6] | [17] | [7] | [8] | [9]
